Holding throughout (experiment): NCI-60 one-dose screen, 48 h (100 = growth as untreated, 0 = no growth, -100 = all killed)
Holding throughout (conditions): 10 µM unless noted

Assay [1] has as its system DU-145 prostate.
The subject of assay [2] is K-562 leukemia.
In assay [3] the test system is MALME-3M melanoma.
Assay [4] relates to MDA-MB-231 breast.
Assay [5] deals with RXF 393 renal.
Assay [6] deals with SF-268 CNS.
In assay [7] the test system is SF-295 CNS.
In assay [8] the test system is SF-539 CNS.
For assay [9], the system named is UACC-257 melanoma.
Assay [10] deals with M14 melanoma.
For assay [11], the system named is HCT-15 colon.
For assay [12], the system named is SNB-75 CNS.
For assay [13], the system named is SNB-19 CNS.
Assay [14] relates to U251 CNS.
Assay [15] deals with PC-3 prostate.
In assay [16] the test system is SK-MEL-5 melanoma.
Assay [17] deals with UACC-62 melanoma.
The test system of assay [18] is LOX IMVI melanoma.
In assay [19] the test system is SK-MEL-28 melanoma.
Assay [20] concerns HT29 colon.

This is part of a sample that, as a whole, favours compounds with a hit. Of some 83,000 tested, about 20% had one in any assay.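 A percent growth of 40 corresponds to 60% growth inhibition; 0 means no net growth; -100 means all cells died. Active threshold: below 10.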 Values without a mark were called inactive. Activity calls are given as the source filed them.

For the compound `O=C1Nc2ccccc2/C1=N/N=C/c1ccc(OC2OC(CO)C(O)C(O)C2O)cc1` (stereo unspecified), the growth in assay [1] is 114%; in [2], 98.3%; in assay [3], 101%; in assay [4] it was 105%; in assay [5] it was 114%; in assay [6], 102%. Also, the growth in assay [7] was 110%; in assay [8], 97.5%; in assay [9] it was 106%; in assay [10], 108%; in [11] it was 105%; in assay [12], 96.8%. Further, the growth was 100% in assay [13]; 106% in [14]; 105% in assay [15]; 103% in [16]; 101% in [17]; 101% in assay [18]. Moreover, the growth in [19] was 108%.
Take `Fc1ccc(Nc2nc(Nc3ccc(-c4nc5ccccc5[nH]4)cc3)c3cn[nH]c3n2)cc1`: the growth in assay [1] was 54.3%; in assay [2], -28.7% (active); in [3], 107%; in assay [4], 22.2%; in [5], 76.2%; in assay [6] it was 75.1%. The growth was 92.6% in assay [7]; 85.5% in assay [8]; 101% in assay [9]; -41.2% (active) in [11]; -8.84% (active) in assay [20]; 83.3% in [12]. Further, the growth in assay [13] was 87.6%; in [14], 33.5%; in assay [15] it was 76.6%; in assay [16], 78.8%; in [17], 84.9%; in assay [18] it was -64.6% (active). For the same compound, the growth in assay [19] was 51.7%.
Take `O=C(Nc1ccc(N2CCCCC2)c(Cl)c1)c1ccc(Br)o1`: the growth in [1] was 68%; in assay [2] it was 68.1%; in assay [3], -66.9% (active); in assay [4] it was 69.2%; in assay [5], 108%; in assay [6] it was 76%. In addition, the growth is 105% in assay [7]; 118% in [8]; 67.5% in [9]; 61.1% in [11]; 73.7% in assay [20]; 60.7% in assay [12]. Also, the growth was 78.3% in assay [13]; 68.5% in assay [14]; 58% in assay [15]; -96.8% (active) in assay [16]; -40.2% (active) in assay [17]; 2.04% (active) in [18]. For the same compound, in assay [19], the growth is 39.6%.
Consider `COc1ccc(OC)c(Nc2nc3nonc3nc2Nc2cc(OC)ccc2OC)c1`, for which the growth was 55.5% in assay [1]; 75.5% in [2]; 29.9% in [3]; -1.9% (active) in assay [4]; 14.8% in assay [5]; 45.6% in [6]. For the same compound, the growth was 77.9% in assay [7]; 9.98% (active) in [8]; 52.1% in assay [9]; 73.5% in assay [11]; 42.6% in assay [20]; 18.7% in assay [12]. Besides, the growth was 76.1% in assay [13]; 11.5% in assay [14]; 79.4% in assay [15]; 12% in assay [16]; 47% in [17]; 34.3% in [18]. In [19], the growth was 58.1%.
For the compound `CC[C@]1(O)C[C@H]2CN(CCc3c([nH]c4ccccc34)[C@@](C(=O)OC)(c3cc4c(cc3OC)N(C=O)[C@H]3[C@@](O)(C(=O)OC)[C@H](OC(C)=O)[C@]5(CC)C=CCN6CC[C@]43[C@@H]65)C2)C1`, the growth in assay [1] is -42.5% (active); in assay [2] it was -0.624% (active); in [3], 45.4%; in assay [4], -27.1% (active); in assay [5], -36% (active); in [6], 23.9%. Besides, the growth was 13.6% in [7]; -28.7% (active) in [8]; 5.68% (active) in [9]; 10.9% in [11]; -3.03% (active) in assay [20]; 15.7% in assay [12]. The growth was 10.1% in assay [13]; 24.2% in assay [14]; 18.3% in assay [15]; -73.5% (active) in assay [16]; 23.9% in [17].
As for `CCOc1ccc(S(=O)(=O)c2ccc(C)cc2)c2c1no[n+]2[O-]`, the growth in [1] is 86.2%; in assay [2], 46.1%; in assay [3], 81.3%; in assay [4], 81.2%; in assay [5] it was 81.8%; in assay [6] it was 99.1%. Also, the growth in [7] is 82.9%; in assay [8] it was 87%; in [9] it was 95.8%; in assay [10], 93.4%; in [20], 52.8%; in [12], 54.7%. Also, the growth in assay [13] is 87.9%; in [14] it was 80.1%; in assay [15], 82.1%; in assay [16], 72.5%; in [17], 78.5%; in [18], 87.1%. The growth in [19] was 104%.
For the compound `CCCc1cc(=O)oc2c3c(c4c(c12)OC(C)(C)C=C4)O[C@@H](C)[C@H](C)C3=O`, the growth in [1] is 79.4%; in assay [2] it was 47.6%; in assay [3], 90%; in assay [4], 71.9%; in [5], 18.4%; in assay [6] it was 86.4%. The growth in assay [7] was 69.9%; in assay [8] it was 81%; in [9] it was 55.1%; in [11], 98.1%; in assay [20] it was 41%; in assay [12] it was 87.7%. For the same compound, the growth in assay [13] was 93.6%; in [14] it was 65.7%; in assay [15], 40.7%; in assay [16], 32.1%; in assay [17], 66%; in assay [18] it was 81.2%.
For the compound `CCCCCCCCn1cc(C2=C(c3coc4ccc(OC)cc34)C(=O)NC2=O)c2ccccc21`, the growth in assay [1] is 106%; in [2], 121%; in [3], 89.5%; in assay [4], 102%; in [5], 105%; in assay [6] it was 97.2%. The growth in assay [7] was 97.2%; in assay [8] it was 95.7%; in [9] it was 94.7%; in assay [10] it was 96.1%; in assay [11] it was 97.4%; in [12], 84.8%. The growth was 108% in assay [13]; 97.2% in assay [14]; 107% in [15]; 99.2% in assay [16]; 96.2% in assay [17]; 101% in [19].
As for `C=C(CNCCc1ccc(O)cc1)[C@@H]1CC[C@]2(COC3CCCCO3)CC[C@]3(C)[C@H](CC[C@@H]4[C@@]5(C)CCC(N)C(C)(C)[C@@H]5CC[C@]43C)[C@@H]12` (stereo partly specified), the growth is -88.9% (active) in [1]; -73% (active) in [2]; -83.9% (active) in assay [3]; -92.2% (active) in assay [4]; -83.9% (active) in assay [5]; -71.6% (active) in assay [6]. The growth in [7] is -88% (active); in assay [8], -94.9% (active); in assay [9], -80.7% (active); in [10], -88.6% (active); in assay [11], -93% (active); in assay [12], -88% (active). The growth in assay [13] was -85.8% (active); in assay [14], -91.7% (active); in assay [15], -91% (active); in [16], -97.9% (active); in assay [17], -87% (active); in [19], -94.9% (active).

The values are drawn from PubChem BioAssay (NCI).
